Assay outcomes as filed in PubChem.
G9a inh: G9a (human) methyltransferase inhibition; 350,000 compounds, 8.8% hits; G9a H3K9 monomethylation, AlphaScreen, 2 h; Potency, µM (highest dose often 102 µM), inactives show top-dose activity, negative = inhibition, actives largely listed as inhibitors; note: % is set by controls: 0 for no effect and ±100 for the full control effect; nearly all actives have a fitted effect of over 75% in size
Target sequence (Q96KQ7 913-1193 limits assumed): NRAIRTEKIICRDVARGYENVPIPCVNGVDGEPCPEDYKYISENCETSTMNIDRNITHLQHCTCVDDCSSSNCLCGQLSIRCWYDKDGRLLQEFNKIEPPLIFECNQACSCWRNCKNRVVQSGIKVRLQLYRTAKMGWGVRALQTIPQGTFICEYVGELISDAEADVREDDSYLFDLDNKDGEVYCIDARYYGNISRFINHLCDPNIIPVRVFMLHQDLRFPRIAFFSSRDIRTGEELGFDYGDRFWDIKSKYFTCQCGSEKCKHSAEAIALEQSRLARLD
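Enzyme 20 nM + cpd, 15 min RT; add b-H3K9 pep 500 nM / SAM 20 uM; 2 h RT; anti-H3K9me1 Ab 0.5 ug/mL + SA donor / anti-rabbit acceptor beads 20 ug/mL each, 10 min; AlphaScreen read.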
BAZ2B block: BAZ2B (human) inhibition; Q9UIF8; AlphaScreen BAZ2B-H3K14Ac peptide displacement; Potency, µM (highest dose often 114 µM), for inactives: at the highest dose activity change, negative = inhibition, most hits filed as inhibitors; 360,000 compounds, 4.4% hits; AID 504333; note: % is set by controls: 0 for no effect and ±100 for the full control effect; nearly all actives have a fitted effect of over 60% in size
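AlphaScreen luminescence quantifies BAZ2B engagement of H3K14Ac peptide; the protein and biotinylated peptide are both at 50 nM final, buffer PBS pH 7.4 with 0.01% Tween-20, all steps at room temperature.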
JMJD2A Tudor inh: blocks the human JMJD2A Tudor domain; 390,000 compounds, 4.4% hits; O75164; Potency, µM (doses to about 114 µM), inactives show at the top dose activity change, negative = inhibition, usual class: inhibitors; AlphaScreen JMJD2A-Tudor / H3K4me3 peptide binding; note: % is set by controls: 0 for no effect and ±100 for the full control effect; nearly all actives have a fitted effect of over 50% in size
HP1b chromo inh: HP1-beta chromodomain-methylated histone interaction inhibition; AlphaScreen HP1-beta / biotin-H3K9me3 peptide binding; AID 540317; Potency, µM (titrated, usually from 114 µM), without a hit: at the top dose activity change, negative = inhibition, hits mostly inhibitors; 390,000 compounds, 0.56% hits; P83916; note: nearly all actives have a fitted effect of over 70% in size
Target sequence (P83916 whole entry, looked up): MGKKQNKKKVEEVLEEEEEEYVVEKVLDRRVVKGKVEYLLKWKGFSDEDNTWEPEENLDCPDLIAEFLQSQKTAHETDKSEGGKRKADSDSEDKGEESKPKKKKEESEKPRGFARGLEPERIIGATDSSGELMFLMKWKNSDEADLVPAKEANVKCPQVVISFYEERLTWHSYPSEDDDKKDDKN
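HP1-beta protein (50 nM final) preincubated 30 min at room temperature with biotinylated H3(1-18)K9me3 peptide (50 nM) in PBS pH 7.4, 0.01% Tween-20, then compound added for 30 min. AlphaScreen streptavidin donor/nickel chelate acceptor beads (10 ug/mL final), 30 min dark, luminescence read.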
PLK1 PBD block: PLK1 (human) polo-box domain binding inhibition; P53350; Plk1 PBD binding of FITC phosphopeptide, fluorescence polarization; Potency, µM, for inactives: max response, negative = inhibition, most hits filed as inhibitors; 360,000 compounds, 2.8% hits; AID 720504; note: series mostly up to about 57 µM; % is set by controls: 0 for no effect and ±100 for the full control effect; nearly all actives have a fitted effect of over 65% in size
Sfp PPTase inh: Sfp phosphopantetheinyl transferase inhibition; Q9F4F7; Biochemical Sfp PPTase activity, qHTS; Potency, µM, inactives show largest response in the series, negative = inhibition, hits mostly inhibitors; 310,000 compounds, 3.5% hits;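 note: the enzyme is Sfp with the accession as filed and its product quenches rhodamine fluorescence; 0% = enzyme reaction without inhibitor and -100% = no enzyme wells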
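Reaction rates are the 30-min fluorescence difference (ex 525, em 598 nm) in wells containing 15 nM Sfp, 5 uM rhodamine-CoA and 12.5 uM BHQ-2-YbbR at pH 7.6 with 10 mM MgCl2.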
* marks the source's active call; other numbers are inactive results; ? = inconclusive; / = no result shown; [ ] = another dose, or the depositor's remark. A selection: hits, their analogues and other compounds. The true share with any hit is near 12%. Calls come from the whole dose curve; as a rule, active = well fitted curve in the direction sought with a large enough effect; inconclusive = small, poorly fitted or top-dose-only effect, or another doubt; inactive = no such curve, though single readings can be large; an effect the other way counts as inactive or inconclusive. Potency is the fitted concentration of half-maximal effect.

SMILES	G9a inh	BAZ2B block	JMJD2A Tudor inh	HP1b chromo inh	PLK1 PBD block	Sfp PPTase inh
N#Cc1nc(-c2ccc(OCc3ccccc3)cc2)oc1N1CCC(C(N)=O)CC1	8%[2.33 µM]	1%	-22%	-2%	-9%	-20%
COc1ccc(-c2csc(-c3cccnc3)n2)cc1C	7%[0.501 µM]	1%	16%	74%	-17%	50µM*
Cc1c(C)n(CC(O)CSc2ccccc2)c2ccccc12 (stereo not drawn)	/	/	/	/	2.4µM*	/
Cn1c(-c2ccc(C(C)(C)C)cc2)n[nH]c1=S	2µM*	1%	22µM*	-25%	-3%	-8%
COc1cc(CCC(=O)Nc2ccc(C)c(S(=O)(=O)N3CCCCCC3)c2)cc(OC)c1OC	19%[12.7 µM]	-4%	-26%	-13%	-7%	/
CCn1nc(C)c(CNC(=O)C2CCC(=O)N(Cc3ccc(Cl)cc3)C2)c1C (stereo not drawn)	29%	-1%	0%	27%	-2%	6%
Cn1c(/C(C#N)=C/c2cccc(O)c2)nc2ccccc21	-24%	-19%	22µM*	?	27µM*	14%
COc1ccc(NC(=O)c2nnn(CC(=O)Nc3cccc(C)c3C)c2N)c(OC)c1	-5%[59 µM]	8%[57.1 µM]	-1%	28%	/	/
CCOC(=O)C1CCCN(C2CC(=O)N(c3ccccc3)C2=O)C1 (stereo not drawn)	/	2%	2%	46%	-3%	1%
Cc1[nH]c2ccccc2c1C(c1ccccn1)N1CCC(C(N)=O)CC1 (stereo not drawn)	1.6µM*	/	?	-34%	6.7µM*	63µM*
Cc1ccc(NC(=O)c2ccc3c(c2)NC(=O)c2ccccc2S3)c(Cl)c1	-1%[59 µM]	-3%	-9%	25%	/	/
COc1ccc(C(=O)CCC(=O)NC2=NCCS2)cc1	/	?	20%	84%	5%	-11%
O=C(CNCc1ccccc1)NCCCN1CCCC1=O	22µM*	-13%	2µM*	?	-6%	-14%
COc1ccc(N=C2SC(CC(=O)Nc3ccccc3)C(=O)N2Cc2ccccn2)cc1 (stereo not drawn)	50µM*	?	-33%	27%	-8%	-14%
Cc1ccc(SCC(=O)Nc2ccc(S(=O)(=O)Nc3nccs3)cc2)cc1	13µM*	?	-27%	-5%	-28%	5%
CCCCN1CC[C@H]2C=CC[C@@H](C(=O)Nc3nccs3)[C@H]2C1=O	/	/	-5%	77%	-8%	/
CCOc1ccc(N2C(=O)C(=O)/C(=C(/O)c3ccccc3)C2c2ccccc2[N+](=O)[O-])cc1 (stereo not drawn)	45µM*	-8%	-27%	7%	-19%	?
Fc1ccc(Sc2ccccc2CNC2=NCCN2)cc1	6.3µM*	-5%	-14%	10%	-4%	2%
CCOC(=O)c1ccc(NC(=O)Nc2ccc3snnc3c2)cc1	-8%[59 µM]	0%	-3%	28%	/	/
COc1ccc(/C=C2\CCc3ccccc3C2=O)cc1O	79µM*	?	?	-14%	-4%	-8%
Cc1ccc(OCC(=O)Nc2ccccc2N2CCCC2)c(C)c1	-8%[12.7 µM]	71µM*	-33%	13%	-13%	?
Cc1ccccc1C1C(C#N)=C2N=C(N)c3c(sc4c3CCCCC4)N2C2=C1C(=O)CCC2 (stereo not drawn)	?	45µM*	-23%[57.1 µM]	16%	-24%	50µM*
Cc1ccc(C(=O)Oc2csc(=S)n2C(=O)c2ccc(C)cc2)cc1	1.1µM*	?	?	-7%	3µM*	45µM*
O=C1c2ccccc2C(=O)c2cc(N3CCCCC3)ccc21	/	/	13µM*	?	1%	/
COc1ccc(/C(C)=N/NC(=S)Nc2cc(C)ccc2C)cc1	35µM*	?	?	-21%	-11%	-14%
SMILES	G9a inh	BAZ2B block	JMJD2A Tudor inh	HP1b chromo inh	PLK1 PBD block	Sfp PPTase inh
CCN(CC)c1ccc(C2Nc3cccc4cccc(c34)N2)cc1	/	-28%	?	?	2%	-13%
Cc1c(/C=C/C(=O)c2cccs2)cnn1C	8%[59 µM]	6%	28µM*	?	3.4µM*	13%
COc1ccc(OCCn2cnc3ccccc32)cc1	-18%	-9%	-22%	14%	-6%	-4%
COC(=O)c1scc(C)c1NC(=O)c1ccccc1F	4%	-1%	-7%	43%	1%	10%
CCN(CC)CCCOc1nc(C)nc2c1oc1ccccc12	35µM*	?	-19%	18%	-2%	10%
Cc1ccc(-c2cc(-c3ccc4c(c3)NC(=O)CO4)nc3c2COc2ccc(C)cc2-3)cc1	2%[59 µM]	-38%	-12%	14%	/	/
C=C(C)CN1C(=O)C(O)(CC(=O)c2ccc3c(c2)OCCO3)c2ccccc21 (stereo not drawn)	4%[12.7 µM]	3%	-8%	25%	-7%	24%
CCCCN([C@H](CO)C(C)C)S(=O)(=O)c1ccccc1Br	/	/	-10%	60%	-14%	/
COc1ccc(C(=O)Nc2cccc(S(=O)(=O)NC3=NCCC3)c2)cc1OC	/	/	-12%	32%	-2%	/
COC(=O)c1ccc(C2N=C(c3cccs3)CC(c3ccccc3O)N2)cc1 (stereo not drawn)	45µM*	-6%	-27%	15%	-12%	-9%
O=S(=O)(Nc1nccs1)c1cnc(Cl)c(Br)c1	4%[59 µM]	0%	-16%	22%	1%	50µM*
O=[N+]([O-])c1ccc(Nc2nc(NC3CCCCC3)nc(N3CCCC3)n2)cc1	11µM*	?	?	-4%	-13%	2%
CCOC(=O)c1noc2nc(C)n(CC(=O)Nc3ccc(Br)cc3C)c(=O)c12	5%[59 µM]	1%	?	22%[57 µM]	/	/
c1ccc2c3c([nH]c2c1)[C@@H]1[C@H]2CC[C@H]([C@H]4CCCN[C@H]42)N1CC3	10µM*	/	/	/	/	8%
COc1ccc(NC(=O)c2c(NCc3cccc(OC)c3)sc3c2CCC3)cc1	14µM*	-5%	-29%	-6%	/	/
OC(CCCN1CCCCC1)(c1ccccc1)c1ccc(C(F)(F)F)cc1 (stereo not drawn)	/	/	-10%	8%	-3%	/
CC(=O)OCC1(C)CN(c2ccccc2)NC1=O (stereo not drawn)	14µM*	-22%	-9%	16%	-21%	-46%
